Test results published in PubChem BioAssay AID504832 (National Center for Advancing Translational Sciences (NCATS), 2011).
Screen size: about 310,000 compounds; about 18,000 (5.8%) were called active. About 22% were inconclusive and are not listed. Calls follow the shape of the dose curve; as a rule, active = well fitted inhibition curve with a large enough effect; inconclusive = small, poorly fitted or top-dose-only effect, or another doubt; inactive = no such curve, though single readings can be large or run the other way. Shown is part of a subset that was picked to be rich in actives. Where a call stands in place of a potency, no number is given.

Assay: Primary qHTS for delayed death inhibitors of the malarial parasite plastid, 48 hour incubation
Conditions: P. falciparum luciferase growth in erythrocytes; series mostly up to 28.7 µM
Description: The goal of this screen is to discover new antimalarial compounds that act by inhibiting the development of the apicoplast in the malarial parasite Plasmodium falciparum. The biochemical processes that make this organelle essential for erythrocytic stage parasites are not well understood. However, antibiotics such as azithromycin and tetracycline, which target the apicoplast translational machinery, have a potent antimalarial effect.
We have developed a cell-based assay that measures parasite growth based on the expression of an integrated copy of a firefly luciferase reporter. To detect small molecules that cause this "delayed death" phenotype, erythrocytes infected with the luciferase-expressing parasites were incubated with compounds for either one or two generations, corresponding to 48 and 96 hours, respectively. Compounds that inhibit parasite growth in the second generation, but not the first, should be enriched in antimalarials that target the apicoplast. Growth inhibition is detected by a decrease in luciferase activity.
Assay Provider: David Fidock and Eric Ekland, Columbia University
Keywords: NIH Roadmap, MLPCN, MLI, MLSMR, qHTS, NCGC, qHTS, malaria, luciferase, viability
Four microliters of culture medium (RPMI 1640 with 0.5% w/v Albumax (GIBCO), 24 mM sodium bicarbonate and 10 ug/mL gentamycin) were dispensed by a Multi-drop Combi into white solid 1536-well plates (Grenier) and 23 nL compound was added by a pin tool. Four microliters of infected erythrocytes (2% hematocrit, 0.1% parasitemia final concentration) in culture medium were dispensed and the plates incubated for 48 hours at 37 C in 5% CO2. Two microliters of luciferase detection reagent was added and luminescence was detected by a ViewLux (PerkinElmer) reader.
Potency is read from the fitted curve at half-maximal effect.

SMILES | Potency | activity change, negative = inhibition
COc1ccc(S(=O)(=O)N2CCCC(C(=O)N3CCN(C)CC3)C2)cc1C (stereo not given) | inactive | 
CC1(NC(=O)CCS(=O)(=O)c2ccc(Cl)cc2)CCS(=O)(=O)C1 (stereo not given) | inactive | 
CCN(c1ccccc1)S(=O)(=O)c1cc2c(cc1C)n(C)c(=O)c(=O)n2C | inactive | 
COc1ccccc1C(=O)NC(=O)COC(=O)c1ccco1 | inactive | 
COc1cccc(N2CCN(c3ccc4nnc(CCC(=O)N5CCN(C)CC5)n4n3)CC2)c1 | inactive | 
CN(NS(=O)(=O)c1cccs1)c1ncc(C(F)(F)F)cc1Cl | inactive | 
CCc1ccc(N(CC(=O)NCc2cccnc2)S(=O)(=O)c2ccccc2)cc1 | inactive | 
Cc1cc(C(=O)N2CCN(c3ccccn3)CC2)c(C)o1 | inactive | 
O=C(Nc1ccccc1)N1CCN(C(=O)Nc2ccccc2)CC1 | inactive | 
CCC1=Nc2cc(C(=O)NCCN3CCCC3)ccc2Sc2ccc(C)cc21 | 10.4 µM (active) | 
COc1ccccc1CCNC(=O)c1c(C)nn(CC(C)C)c1Cl | inactive | 
O=C(N/N=C\c1cc2c(cc1Cl)OCO2)c1ccc(Br)s1 | inactive | 
COc1ccc(Cl)cc1NC(=O)c1oc(C)nc1C | inactive | 
CN1CCN(C(=O)CCc2ncc(C(F)(F)F)cc2Cl)CC1 | inactive | 
COc1cc(NS(=O)(=O)c2ccc(NC(=S)NC(=O)c3ccccc3)cc2)nc(OC)n1 | inactive | 
Cc1cc(-c2ccc(C)c(S(=O)(=O)Nc3ccc(S(N)(=O)=O)cc3)c2)on1 | inactive | 
CN=C1S/C(=C\c2c(OC)cc(OC)cc2OC)C(=O)N1C | inactive | 
COc1ccccc1NC(=O)C1=C(C)Nc2nc3ccccc3n2C1c1cccs1 (stereo not given) | 13.1 µM (active) | 
CCOC(=O)C1CCCN(S(=O)(=O)c2ccc(-n3cnnn3)c(C)c2)C1 (stereo not given) | inactive | 
Cc1cccc(N(C(=O)Cc2cccs2)C(C(=O)NCc2ccco2)c2ccncc2)c1 (stereo not given) | inactive | 
Nc1nc(SCC(=O)Nc2ccc(Cl)cc2C(F)(F)F)n[nH]1 | inactive | 
CC(C(=O)NC1CCCCC1)N1C(=O)c2cccc3cccc1c23 (stereo not given) | inactive | 

SMILES | Potency | activity change, negative = inhibition
Cn1nc(C(F)(F)F)c(-c2ccc(F)cc2)c1NC(=O)CSCC(=O)O | inactive | 
COc1cccc(-c2ccc3c(c2)S(=O)(=O)c2cccc(C(=O)O)c2C3=O)c1OC | inactive | 
Cn1c(CNC(=O)c2ccco2)nnc1SCC(=O)N1CCN(c2ccccc2)CC1 | inactive | 
c1ccc2c(NCC3CCCO3)nc(-c3ccncc3)nc2c1 (stereo not given) | 13.1 µM (active) | 
CCn1c(=O)c2ccccc2n(CC(=O)N2CCCc3ccccc32)c1=O | inactive | 
Cc1cccn2c(=O)c3cc(C(=O)NC4CCCCC4)sc3nc12 | inactive | 
O=C(c1cnc(Cl)c(Cl)c1)N1CCN(S(=O)(=O)c2ccc(F)cc2)CC1 | inactive | 
C/C(N)=C(/C#N)C(=O)COC(=O)C1=NN(c2ccccc2)C(=O)CC1 | inactive | 
COc1cccc(C2=CC(=O)C[C@H](c3ccc(F)cc3)C2)c1OC | inactive | 
COc1cc(C(=S)N2CCOCC2)ccc1O | inactive | 
COc1cc(-c2cc(C(=O)OCC(=O)Nc3ccc4c(c3)OCO4)c3ccccc3n2)cc(OC)c1OC | inactive | 
Oc1ccccc1N1CCN(c2ncnc3sc(-c4ccccc4)cc23)CC1 | 13.1 µM (active) | 
O=C(Nc1cccc(-n2cnnn2)c1)c1cccnc1 | inactive | 
CC(C)(C)c1cc[n+](-c2[nH]c(=O)sc2/C=N/N=C(\[O-])c2ccccc2)cc1 | inactive | 
O=c1c([N+](=O)[O-])cccn1Cc1ccc(F)cc1Cl | 0.37 µM (active) | 
CC(=O)Nc1ccc(NC(=O)COc2ccc(-c3ccccc3)cc2)cc1 | inactive | 
CCOc1ccc(-c2noc(CCC(=O)NC3CCCC3)n2)cc1OC | inactive | 
COc1ccc(CN2CCCC(N3CCc4ccccc4C3)C2)c(O)c1 (stereo not given) | 1.65 µM (active) | 
CCOC(=O)C1=C(c2ccccc2)NC(=S)NC1c1ccc(Cl)cc1 (stereo not given) | inactive | 
Cc1ccc(-n2ncc(C(=O)NC3CC3)c2C2CCN(C(=O)OC(C)(C)C)CC2)c(C)c1 | 10.4 µM (active) | 
NC(=O)c1c(NC(=O)c2ccccc2)sc2c1CCCC2 | inactive | 
Cc1ccc(S(=O)(=O)Oc2ccc(/C=N/NC(=O)c3ccncc3)cc2)cc1 | inactive | 

SMILES | Potency | activity change, negative = inhibition
CC1C(=O)Nc2ccc(S(=O)(=O)N3CCN(c4ccccc4F)CC3)cc2NC1=O (stereo not given) | inactive | 
Cc1ccc(C(=O)C(C)OC(=O)Cc2n[nH]c(=O)c3ccccc23)cc1C (stereo not given) | inactive | 
O=C(CN1C(=O)NC2(CCCCC2)C1=O)N1CCN(C(=O)c2cccs2)CC1 | inactive | 
Cc1ccc(N2C(=O)C3C4C=CC(CC4)C3C2=O)cc1Br (stereo not given) | inactive | 
Cc1ccc2c(c1)N(CC(=O)NCCCN1CCCCC1)C(=O)c1cccnc1O2 | inactive | 
CN1c2ccc([N+](=O)[O-])cc2C(C)(C)C12C=Cc1cc(C(=O)O)ccc1O2 (stereo not given) |  | 16.2% [at 0.00184 µM] (inactive)
O=[N+]([O-])c1ccc(N2CCN(CC(O)COc3ccccc3)CC2)cc1 (stereo not given) | inactive | 
O=C(CCl)Nc1cccc(CP(=O)(c2ccccc2)c2ccccc2)c1 | 10.4 µM (active) | 
O=C(O)CCCC(=O)N1N=C(c2ccco2)CC1c1ccco1 (stereo not given) | inactive | 
COc1ccc2c(c1)OC(O)(C(F)(F)C(F)F)CC2=O (stereo not given) | 3.29 µM (active) | 
c1ccc2cc3c(NCCN4CCOCC4)ccnc3cc2c1 | 0.147 µM (active) | 
Cc1cccc([C@@H]2[C@@H]3C(=O)N(Cc4ccccc4)C(=O)[C@@H]3[C@]3(Cc4ccc(Cl)cc4)C(=O)N(c4cccc(Cl)c4)C(=O)N23)c1 | 4.15 µM (active) | 
Cc1cc(C)cc(NC(=O)COc2coc(CN3CCN(c4ccccc4)CC3)cc2=O)c1 | 13.1 µM (active) | 
CC(Sc1nn(-c2ccc(Cl)cc2)c(=S)s1)C(=O)NCC1CCCO1 (stereo not given) | inactive | 
O=C(CN1C(=O)c2ccccc2S1(=O)=O)NC1CCCCC1 | inactive | 
O=C(Nc1ccccc1-c1nc2ccccc2[nH]c1=O)c1cccs1 | inactive | 
CCCn1c(=O)c(C(=O)Nc2cc(C)ccn2)c(O)c2ccccc21 | inactive | 
O=C(c1cc(S(=O)(=O)N2CCOCC2)ccc1Cl)N1CCOCC1 | inactive | 
CC1=C(C(=O)OC2CCCCC2)C(c2ccccc2F)NC(=O)N1 (stereo not given) | inactive | 
COc1ccc(CC(=O)NC(C)CCc2ccccc2)cc1 (stereo not given) | inactive | 
COc1ccc(S(=O)(=O)N2CCOCC2)cc1C(=O)NC1CCCCC1 | inactive | 
